Reference: PubChem BioAssay AID485350 (ICCB-Longwood Screening Facility, Harvard Medical School, 2010)
The campaign covered roughly 84,000 compounds. About 95 (0.1%) were called active. The entries come from a sample that favours actives as a whole. Unmarked numbers belong to inactive results. No stated cut-off is given here; in the data, active means inhibition above about 25% (passing the limit was not always enough); inactive means the rest.

Each compound was assayed on BasE (2,3-dihydroxybenzoate-AMP ligase), Acinetobacter baumannii ATCC 17978 (assay: inhibitors of A. baumannii BasE – biochemical, Acinetobacter baumannii ATCC 17978, fluorescence polarization, primary screen (AID 485350;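 further: 0% = negative plate control signal and 100% = positive plate control signal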)). Settings: purified BasE, fluorescence polarization binding displacement; hits give high values; concentration not given here.

Going from `CC(=O)Nc1cccc(C(=O)OCC(=O)N2CCN(c3ccccc3)CC2)c1` to `O=C(OCC(=O)N1CCCc2ccccc21)c1cc2ccccc2oc1=O`, the inhibition falls from 0.21% to -0.7%.

Going from `Oc1ccc(N=Cc2cn(-c3ccccc3)nc2-c2ccco2)cc1` to `Cc1cc(C(=O)N/N=C/c2ccc(O)cc2)c2ccccc2n1`, the inhibition rises from -0.83% to -0.11%.

Compared with `C/C(N)=C(/C#N)C(=O)CSc1n[nH]c(C(C)C)n1`, `CCOCCCn1c(CC(N)=O)n[nH]c1=S` is lower in inhibition: 1.38% for the first, 0.4% for the second.

Compared with `CC(Oc1coc(CN2CCN(Cc3ccccc3)CC2)cc1=O)c1ccccc1` (configuration not stated), `Cc1ccc(CN2CCC(CNC(=O)Cn3c(=O)oc4ccccc43)CC2)cc1` is higher in inhibition: -0.18% for the first, 3.44% for the second.

First: O=C(O)Cc1cc(=O)n(C2CCS(=O)(=O)C2)[nH]1 (configuration not stated)
Second: O=C(O)Cc1ccc(C(F)(F)F)cc1
The inhibition of the first is higher: -0.2% for the first, -1.44% for the second.

First: O=S(=O)(NCCC1=CCCCC1)c1ccc(Cl)cc1
Second: Cc1noc(/C=C/N2CCOCC2)c1S(=O)(=O)N(C)CCc1ccc(Cl)cc1
The inhibition of the first is lower: -0.06% for the first, 3.54% for the second.

First: c1snnc1C12CC3CC(CC(C3)C1)C2
Second: O=C(CCNC(=O)NC12CC3CC(CC(C3)C1)C2)Nc1ccc(-n2cnnn2)cc1
The inhibition of the first is lower: -2.21% for the first, 2.05% for the second.

First: NC(=O)C[n+]1cccc(C(N)=O)c1
Second: C=CCC(CC=C)(C(N)=O)c1ccccc1
The inhibition of the first is lower: -2.44% for the first, 2.87% for the second.

Going from `CCOC(=O)c1cc(-c2ccc(S(=O)(=O)N(C)Cc3cnn(-c4ccccc4)c3)s2)on1` to `CCOC(=O)c1nn(-c2ccccc2)c(=O)cc1OCC`, the inhibition rises from -0.03% to 0.32%.

First: CN(C)S(=O)(=O)c1ccc(C(=O)Nc2ccccc2C(=O)NCc2ccc3c(c2)OCO3)cc1
Second: O=C(NCc1ccc(-c2nc3ccccc3o2)cc1)c1ccccc1Br
The inhibition of the first is lower: -2.15% for the first, -0.19% for the second.

Going from `O=C(Oc1ccc2c3c(c(=O)oc2c1)CCC3)C1CCCCC1` to `O=C(C1=Cc2sc3c(c2CS1)CCCC3)N1CCCC1`, the inhibition falls from 2.18% to 0.06%.

First: COc1cc2c(cc1OC)C(C)N(Cc1sc3ccccc3c1C)CC2 (configuration not stated)
Second: CCn1c2ccccc2c2nnc(SCC(=O)NCCc3ccc(OC)c(OC)c3)nc21
The inhibition of the first is lower: -2.07% for the first, -1.45% for the second.

First: O=C1CSC(=Nc2ccccc2)N1S(=O)(=O)c1ccccc1
Second: O=C1N(CNc2ccccc2)CCN1CNc1ccccc1
The inhibition of the first is lower: 0.27% for the first, 1.83% for the second.

First: N#Cc1cccc(OC(=O)c2ccccc2)c1
Second: NNC(=O)c1ccc(COc2ccccc2)o1
The inhibition of the first is higher: 1.16% for the first, -1.29% for the second.

Compared with `COC(=O)c1cccc(NS(=O)(=O)c2cccs2)c1`, `COC(=O)C1=CN(C(C)C)C=C(C(=O)OC)C1c1cccs1` is lower in inhibition: 0.35% for the first, -11.7% for the second.

Compared with `CCc1ccc(CCC(=O)O)cc1`, `COc1ccc(CC(=O)N/N=C2/CC(=O)CC(C)(C)C2)cc1` is lower in inhibition: 1.07% for the first, -0.19% for the second.

Going from `CCOC(=O)CC1=CSC(NC)N1c1c(C)cc(C)cc1C` (configuration not stated) to `CCNC(=O)c1ccc(OCc2c(C)noc2C)c(OC)c1`, the inhibition falls from 0.61% to -0.55%.

Compared with `CCOC(=O)/C=C1\SCC(=O)N1Cc1cc(Cl)cc2c1OCOC2`, `COc1ccc(Cl)cc1NC(=O)CN1C(=O)CSC(C)C1=O` (configuration not stated) is higher in inhibition: -0.76% for the first, 0.33% for the second.

Compared with `Cc1cc(C)n2nc(SCc3nc4ccc(Cl)cc4n3CCO)nc2n1`, `Cc1cc(C)nc(SCC(=O)OCC(=O)N2CCc3ccccc32)n1` is lower in inhibition: -0.85% for the first, -2.45% for the second.

Compared with `Cc1ccc(Cl)cc1NC(=O)CSc1nc2c(oc3ccccc32)c(=O)n1C1CCCC1`, `Cc1cc(-c2nn(C)c(=O)c3ccccc23)cc(C)c1OC(=O)Nc1ccc(Cl)cc1` is higher in inhibition: 0.55% for the first, 1.43% for the second.

Compared with `CCN(CC(=O)NCc1cccs1)C(=O)c1ccc2c(c1)SC1=NS(=O)(=O)CCN12`, `Cc1cccc(C(CC(=O)NCc2cccs2)n2cccc2)c1` (configuration not stated) is higher in inhibition: 0.92% for the first, 1.33% for the second.

Compared with `O=C(CC1SC(=Nc2ccccc2)NC1=O)NC1CC1` (configuration not stated), `C=CCn1cc(/C=C(\C#N)C(=O)NC2CCCCC2)c2ccccc21` is higher in inhibition: 0.62% for the first, 2.71% for the second.

Going from `O=C(CSc1nnc(Cc2csc(Nc3cccc(Cl)c3)n2)o1)c1ccc2c(c1)OCCO2` to `O=C(CSc1nc2cc3c(cc2c(=O)n1Cc1ccc2c(c1)OCO2)OCO3)NCCc1ccccc1`, the inhibition rises from -0.63% to 0.07%.

Compared with `CC(C)C(NC(=O)C1CCCCC1)C(=O)O` (configuration not stated), `COC(=O)CCC1(C(=O)O)CCOC(C)(C)C1` (configuration not stated) is lower in inhibition: 3.11% for the first, 0.97% for the second.

Compared with `O=C(c1cc(-c2cccs2)on1)N1CCCC1`, `CC(C(=O)N1CCCc2ccccc21)n1nc(-c2cccs2)oc1=O` (configuration not stated) is higher in inhibition: -0.81% for the first, -0.37% for the second.

First: N#Cc1ccc(Cn2cc(Br)ccc2=O)cc1
Second: COc1ccc(CNC(=O)c2cc3c(C)nccc3[nH]c2=O)cc1
The inhibition of the first is higher: 0.99% for the first, 0.94% for the second.

Compared with `O=C(c1ccc(S(=O)(=O)N2CCOCC2)cc1)N1CCn2c1nc1ccccc12`, `O=C(NCC(c1ccco1)N1CCCCC1)c1ccc(S(=O)(=O)N2CCCC2)cc1` (configuration not stated) is higher in inhibition: -1.29% for the first, 1.67% for the second.

Compared with `COc1cc(OC)c(C2Nc3c(C)cc(C)cc3-c3cc(C)nn32)cc1OC` (configuration not stated), `COc1ccccc1OCCCn1cc(/C=C2/C(=N)N3C=CSC3=NC2=O)c2ccccc21` is higher in inhibition: 0.21% for the first, 2.49% for the second.

First: O=C(c1ccc2c(c1)C(=O)N(Cc1ccncc1)C2=O)N1CCN(S(=O)(=O)c2ccc(OC(F)(F)F)cc2)CC1
Second: COc1ccc(O)c(C(=O)c2cnn(C(=O)c3ccc4c(=O)n5c(nc4c3)CCC5)c2)c1
The inhibition of the first is higher: 0.9% for the first, -0.87% for the second.

Compared with `CO/N=C(/C(=O)N[C@@H]1C(=O)N2C(C(=O)[O-])=C(C[N+]3(C)CCCC3)CS[C@H]12)c1csc(N)n1`, `Cc1cc(N2CCN(C)CC2)nc2ccc(NC(=O)NC3CCCC3)cc12` is lower in inhibition: -0.27% for the first, -2.82% for the second.

First: CC(c1ccccc1)N(C)CN1C(=O)c2ccccc2C1=O (configuration not stated)
Second: O=C(Cn1c(=O)oc2ccccc21)NCc1ccccc1
The inhibition of the first is higher: -0.8% for the first, -2.65% for the second.

Compared with `Cc1[nH]c2ccccc2c1C1=CCN(S(=O)(=O)c2cccc3nsnc23)CC1`, `CCCCNc1ncc2c(n1)c(=O)c(C#N)c1[nH]c3ccccc3c(=O)n12` is lower in inhibition: -2.27% for the first, -8.32% for the second.

First: N#CSc1ccc(N2CCCCC2)cc1
Second: O=C(OCCN1CCCCC1)c1ccc(F)cc1
The inhibition of the first is higher: 1.12% for the first, -3.82% for the second.

Compared with `CCCCn1c(SCc2nnc(-c3cccs3)o2)nc2cc(S(N)(=O)=O)ccc21`, `CS(=O)c1nc(-c2cccs2)cc(-c2ccccc2)c1C#N` (configuration not stated) is higher in inhibition: -3.81% for the first, -2.06% for the second.

Compared with `CC1(C)CC(=O)C=C(N2CCN(c3ccccc3F)CC2)C1`, `CCn1c(N2CCN(S(C)(=O)=O)CC2)nc2ccccc21` is lower in inhibition: 0.11% for the first, -0.64% for the second.

Compared with `O=C1CN(C(=O)CSC2=Nc3ccccc3CS2)c2ccccc2N1`, `Cc1cc(C)n(C(=O)N2c3ccccc3Sc3ccccc32)n1` is higher in inhibition: -1.75% for the first, 2.13% for the second.

Compared with `CCOc1ccnc2sc(C(=O)c3cccnc3)c(N)c12`, `CCOC(=O)CSc1ncnc2sc3c(c12)CCC3` is lower in inhibition: 1.88% for the first, -0.59% for the second.

Compared with `Cc1ccc(C2=NN(C(=O)CSc3nc(N)cc(N)n3)C(c3ccco3)C2)cc1` (configuration not stated), `Cc1ccc(Nc2nc(N)nc(CSc3nc4c(n3-c3ccccc3)CCCC4)n2)cc1` is lower in inhibition: 2.13% for the first, -1.36% for the second.

Compared with `COCCc1cc(C(F)(F)F)c2c(=O)n(C)c(=O)n(C)c2n1`, `Cn1c(=O)c2c(SC/C(O)=C(\C#N)c3nc4ccccc4[nH]3)nc(C(C)(C)C)nc2n(C)c1=O` is higher in inhibition: -0.29% for the first, 0.74% for the second.

Compared with `Cn1c(N)c(C(=O)NCc2ccccc2)c2nc3ccccc3nc21`, `Cc1ccc2cc(C#N)c(NCCNC(=O)Nc3ccccc3C)nc2c1` is higher in inhibition: -1.54% for the first, 4.18% for the second.

Going from `CCOC(=O)c1c(C)[nH]c(C(=O)CN2C(=O)NC(CC)(c3ccc(F)cc3)C2=O)c1C` (configuration not stated) to `Cc1nn(CCC#N)c2nc(-c3ccc(F)cc3)cc(C(=O)O)c12`, the inhibition rises from -1.75% to 0.45%.

First: Cc1cc(Oc2ccc3c(c2)OCO3)nc2ccccc12
Second: COc1ccc(C)cc1NC(=O)C(OC(=O)c1ccc(Br)o1)c1ccccc1 (configuration not stated)
The inhibition of the first is higher: 6.24% for the first, -0.6% for the second.

First: Clc1ccc(/C=N/NCc2cn3ccsc3n2)cc1
Second: CC1CN(C(=O)COC(=O)c2cccc3ccccc23)CC(C)O1 (configuration not stated)
The inhibition of the first is lower: 0.12% for the first, 1.48% for the second.

Compared with `S=C(Nc1cccnc1)Nc1ccccc1N1CCCCC1`, `c1ccc(-n2nnnc2Sc2nnc3n2CCCCC3)cc1` is lower in inhibition: 3.7% for the first, -0.02% for the second.

Compared with `CSc1nnc(C)n1Cc1ccccc1`, `NC(=O)CSc1nnc(SCCOc2ccccc2)s1` is higher in inhibition: -0.73% for the first, 0.35% for the second.

First: Cc1occc1C(=O)Nc1cccc(-c2nn[nH]n2)c1
Second: CCN=c1sc(C(=O)Nc2ccccc2)c(C)n1CC
The inhibition of the first is higher: 1.61% for the first, -0.02% for the second.

Going from `CC1CN(C(=O)CSc2nc3scc(-c4ccccc4)c3c(=O)n2N)CC(C)O1` (configuration not stated) to `Nn1c(SCC2CCCCO2)nnc1-c1ccncc1` (configuration not stated), the inhibition rises from 1.03% to 1.26%.

Compared with `COCCn1c(C)cc(C(=O)CSc2nc(C)c(C)n2C2CCCCC2)c1C`, `COC(=O)Cc1c(C)n[nH]c1C` is higher in inhibition: -0.27% for the first, 1.01% for the second.

For `O=C(Nc1ccncc1)OCCc1ccccn1`, the inhibition was 4.83%.
